From PubChem
Giardia FBPA inh: Giardia lamblia aldolase inhibition | A8B2U2 | purified Giardia FBPA | Potency, µM (top dose mostly 59.6 µM), for inactives: at the highest dose activity, negative = inhibition, actives largely listed as inhibitors | hit rate 0.71% among 290,000 | AID 2451; note: potency is the fitted concentration of half-maximal effect; % is set by controls: 0 for no effect and ±100 for the full control effect; nearly all actives have a fitted effect of over 55% in size
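40 nM FBPA preincubated 10 min at RT with compound (up to 57.5 uM final), then substrate plus GAPDH/TPI/NAD/arsenate coupling and diaphorase/resazurin added. Fluorescence read after 20 min at RT, 525/598 nm.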
CHX counter: counter-screen hit for Shiga toxin inhibitors, cycloheximide; AID 2314; cell reporter, cycloheximide protein synthesis inhibition counterscreen; hit rate 12% among 300,000; max response, %; in the data active = max response mostly above about 13%, no sharp cut-off; inactive = mostly below about 14%; note: read at 38.3 µM for the half of the compounds with a filed dose; 0% is about no effect
Shiga inhibitor: Shiga toxin inhibition. AID 2315. Vero cells, Shiga toxin protein synthesis inhibition reporter. inhibition, % at 38.7 µM. hit rate 9.2% among 290,000; in the data active = inhibition mostly above about 28%, no sharp cut-off; inactive = mostly below about 43%; note: 0% is about no effect
TbPYK inhibitor: inhibitors of Trypanosoma brucei pyruvate kinase | hit rate 0.12% among 410,000 | TbPYK enzyme, Kinase-Glo Plus ATP luminescence, 45 min | Potency, µM (top dose mostly 76.8 µM), inactives show at the top dose activity, negative = inhibition, most hits filed as inhibitors; note: potency is the fitted concentration of half-maximal effect; % is set by controls: 0 for no effect and ±100 for the full control effect; nearly all actives have a fitted effect of over 50% in size
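Luminescence from Kinase-Glo Plus, added after a 45-minute room-temperature reaction, served as the end-point read-out. The enzyme and substrate were preincubated with compound before ADP (130 uM final) initiated turnover. Concentration-effect curves came from normalized qHTS data.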
RE007 growth inh: less growth of the S. pombe RE007 Vpr strain; AID 651644; S. pombe RE007 Vpr strain, BacTiter-Glo ATP luminescence, 24 h; hit rate 0.21% among 360,000; Potency, µM (top dose mostly 92.2 µM), for inactives: top-dose activity change, negative = less growth, usual class: inhibitors; active = well fitted falling curve with a large enough effect; inconclusive = small, poorly fitted or top-dose-only effect; inactive = no such curve, though single readings can be large or run the other way; note: potency is the fitted concentration of half-maximal effect; % is set by controls: 0 for no effect and ±100 for the full control effect; nearly all actives have a fitted effect of over 50% in size
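Fission yeast RE007 carrying one integrated HIV-1 vpr copy, seeded at OD 0.01 in PMG+AL medium with 23 nL pinned compound. Grown 24 h at 30 degrees; viability read by BacTiter-Glo luminescence after 5 min.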
LmPK inh: blocks Leishmania mexicana pyruvate kinase activity. Q27686. purified LmPK, Kinase-Glo ATP luminescence, 1 h. Potency, µM (titrated, usually from 57.5 µM), for the others: at the highest dose activity change, negative = inhibition, most hits filed as inhibitors. hit rate 0.37% among 290,000. AID 1721; note: potency is the fitted concentration of half-maximal effect; % is set by controls: 0 for no effect and ±100 for the full control effect
Target sequence (Q27686 whole entry, looked up): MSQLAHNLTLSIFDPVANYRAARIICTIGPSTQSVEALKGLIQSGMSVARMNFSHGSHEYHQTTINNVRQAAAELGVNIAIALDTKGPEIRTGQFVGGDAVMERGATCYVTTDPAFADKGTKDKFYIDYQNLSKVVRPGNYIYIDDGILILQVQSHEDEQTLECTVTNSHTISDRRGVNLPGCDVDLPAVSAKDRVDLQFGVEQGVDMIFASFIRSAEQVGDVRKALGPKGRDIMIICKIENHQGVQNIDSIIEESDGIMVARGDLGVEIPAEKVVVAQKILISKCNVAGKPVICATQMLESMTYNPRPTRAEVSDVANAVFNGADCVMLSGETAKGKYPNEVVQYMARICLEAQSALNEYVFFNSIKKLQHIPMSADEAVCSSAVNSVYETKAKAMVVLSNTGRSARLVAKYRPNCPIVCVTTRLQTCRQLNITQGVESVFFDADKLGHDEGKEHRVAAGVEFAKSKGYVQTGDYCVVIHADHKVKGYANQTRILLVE
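qHTS format; LmPK 0.1 nM; substrates PEP 0.5 mM and ADP 0.1 mM. One-hour room-temperature incubation, then coupled luciferase luminescence; 0.5 nM enzyme wells mark activation.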
The depositor's hits bear a star; ? = inconclusive; . = not tested or not shown; + = active, no number. Only a selection was taken, and hits are over-represented in it overall. Unless noted, calls come from the whole dose curve; as a rule, active = well fitted curve in the direction sought with a large enough effect; inconclusive = small, poorly fitted or top-dose-only effect, or another doubt; inactive = no such curve, though single readings can be large; an effect the other way counts as inactive or inconclusive.

SMILES	Giardia FBPA inh	CHX counter	Shiga inhibitor	TbPYK inhibitor	RE007 growth inh	LmPK inh
O=C(/C=C/c1ccc2c(c1)OCO2)Nc1nc2ccccc2s1	1%	41*	62*	-12%	-23%	3%
Cc1ccc(C)c(S(=O)(=O)/N=C2\C=C(NS(=O)(=O)c3ccccc3)C(=O)c3ccccc32)c1	.	-4	-7	-1%	-8%	-4%
COc1cc(Cl)ccc1OCc1cc(C(=O)N2CCN(C)CC2)no1	.	8	7	-2%	-12%	-11%
O=c1c(S(=O)(=O)c2ccc(Cl)cc2)cn(Cc2ccc(F)cc2)c2ccc(F)cc12	.	.	.	-4%	.	.
COc1cc(C(C)=O)ccc1OCc1cc(C(=O)N(C)CCC2CCCCO2)no1 (configuration not stated)	-12%	53*	101*	-4%	1%	6%
Cc1cc(C)c(NC(=O)CC(=O)c2ccccc2)c(Cl)c1	13%	22*	65*	-3%	96%	-1%
COc1ccc(C(=O)NCC(=O)OCC(=O)Nc2sccc2C#N)cc1OC	-5%	22*	36*	-2%	3%	-4%
Cc1ccc(NC(=O)N(C2=NCC(C)S2)c2ccccc2)cc1 (configuration not stated)	.	.	.	8%	1%	.
COc1cc(NC(=O)CN2CCC(C)CC2)c(C)cc1[N+](=O)[O-]	3%	9	+	-4%	.	3%
COc1ccc2c(Cl)c(C(=O)N/N=C/c3ccncc3)sc2c1	0%	17	24	1%	1%	4%
Cc1ccccc1CNC(=O)CN1C(=O)CCCc2ccccc21	.	.	.	-9%	.	.
Cc1cc(/C([O-])=C(/C(=S)Nc2ccccc2)[n+]2ccccc2)c(C)n1-c1ccccc1	-30%	29*	44	-9%	-9%	-6%
Cc1ccc(/C=C2\CCC(C3CCCC3)C2=O)cc1 (configuration not stated)	5%	56*	61*	2%	6%	-16%
C/C(=N\NC(=O)c1nn(C)c(C)c1Br)c1ccc(NC(=O)c2ccccc2F)cc1	10%	18*	+	-5%	-13%	0%
COc1ccc(-c2ccc(=N)n(CCCC(=O)O)n2)cc1	1%	.	.	.	.	.
Cc1noc(C)c1C(=O)OCC(=O)c1ccc[nH]1	4%	1	-15	-6%	13%	6%
Cc1ccn2c(NC3CCCC3)c(-c3cccs3)nc2c1	?	23*	28*	-26%	-9%	-12%
O=C(Cc1ccccc1)NCCc1c[nH]c2ccccc12	5%	-2	7	2%	-4%	2%
COc1cc(C2C(C(=O)OCC(C)C)=C(C)N=C3SCCC(=O)N32)ccc1OCc1ccccc1 (configuration not stated)	.	.	.	1%	.	.
Cc1ccc(C(=O)N2CCN(c3ncnc4c(-c5ccccc5)nsc34)CC2)cc1	7%	12	18	.	.	0%
Cc1cc(C(=O)O)c(C)n1-c1ccccc1	7%	-5	-11	-12%	3%	-4%
CC(C)CNC(=O)CCc1nc(-c2ccccc2)no1	2%	27*	33*	-5%	7%	-1%
COc1cc(/C=N/Nc2snc(SC)c2C#N)ccc1O	6%	27*	34	-13%	2%	-1%
O=C(NCCCN1CCCC1=O)Nc1ccc([N+](=O)[O-])cc1	-2%	18*	43	-1%	8%	0%
O=C(NC1CC2CCC1C2)c1ccc(CN2CCOCC2)cc1 (configuration not stated)	19%	34*	117*	1%	-2%	-3%
SMILES	Giardia FBPA inh	CHX counter	Shiga inhibitor	TbPYK inhibitor	RE007 growth inh	LmPK inh
O=C(Nc1ccc(Br)cc1)c1ccc(-n2cnnn2)cc1	-18%	9	1	-14%	-7%	-8%
COc1ccc(CC(=O)N/N=C(/C)c2ccco2)cc1	0%	1	-7	0%	4%	-5%
CCOC(=O)c1c(C)[nH]c(C)c1S(=O)(=O)N(C)CC(=O)Nc1ccc(C)c(N(C)C)c1	.	.	.	-1%	.	.
O=C(Nc1cc(Sc2ccccn2)cc([N+](=O)[O-])c1)c1ccc(Cl)cc1	-15%	21*	57	-3%	10%	0%
O=C(OCc1ccccc1)N(CCCCN(CCCNCc1ccccc1)C(=O)OCc1ccccc1)CCCNCc1ccccc1	.	.	.	3%	53%	.
Cc1ccn2cc(-c3ccc(NC(=O)c4ccco4)cc3)nc2c1	-2%	43*	+	-6%	-12%	-14%
O=C(CCCN1C(=O)/C(=C\c2ccccc2)SC1=S)Nc1cccc(C(=O)O)c1	12%	-4	2	-3%	3%	-3%
Cc1nc(-n2nnc3ccccc32)c2c3c(sc2n1)CCCC3	17%	1	29	-3%	6%	1%
O=S(=O)(c1ccc(Br)s1)N1CCN(c2ccnc3cc(Cl)ccc23)CC1	2%	15*	25	1%	4%	4%
Cc1cc(C(=O)COc2ccc(-c3nnco3)cc2)c(C)n1Cc1ccccc1	-5%	17*	21	-7%	-4%	0%
COc1nc(C)ccc1-c1noc(-c2cccnc2)n1	-2%	19*	.	1%	2%	-1%
CCCNc1ncnc2nc[nH]c12	-11%	-4	-3	-15%	-14%	-3%
N#CCC(=O)N/N=C\c1cccc(OC/C=C/c2ccccc2)c1	.	53*	122*	-1%	2%	-5%
O=C(Nc1nc2ccc(F)cc2s1)c1cccs1	4%	50*	126*	-2%	-20%	-30%
O=Cc1cccc(OC(=O)c2ccc(Cl)cc2Cl)c1	-3%	26*	51	.	.	1%
O=C(NNc1c2ccccc2nc2ccccc12)c1ccc(Cl)cc1	-5%	-7	-11	-5%	-3%	-2%
CCCNc1nc(N)nc(-c2cc(Cl)ccc2OC)n1	3%	8	-7	-25%	-10%	-3%
c1ccc(-c2nnc(SCc3ccncc3)o2)cc1	.	.	.	-5%	-5%	.
N#CC(C#N)=c1ccc2c(c1)NC1(CCCCC1)N=2	?	37*	65*	?	?	14µM*
COc1ccccc1/C=N/N1CCN(c2ccc(Cl)cc2)CC1	-2%	6	.	-3%	-8%	1%
CCCOc1ccccc1C1C(C(=O)Nc2ccccc2)=C(C)Nc2nnnn21 (configuration not stated)	.	.	.	-2%	.	.
COc1ccc(C(=O)Nn2c(SCC(=O)c3ccccc3)nc3ccccc3c2=O)cc1	6%	38*	99	-6%	1%	-11%
